This note sets out measurements from PubChem BioAssay AID624337 (National Center for Advancing Translational Sciences (NCATS), 2012).

Each structure is given as a SMILES string. Inconclusive results are not listed. Activity calls are given as the source filed them. Calls come from the whole dose curve; as a rule, active = well fitted curve in the direction sought with a large enough effect; inconclusive = small, poorly fitted or top-dose-only effect; inactive = flat fitted curve, though single readings scatter.

The nature of the experiment: Quantitative high throughput screen for delayed death inhibitors of the malarial parasite plastid: Hit Validation with Dd2 at 96hr using Flow Cytometry. The settings on record: P. falciparum Dd2 growth; parasitemia, lower = inhibition: at 50 µM (top of the series). An excerpt:
The goal of this screen is to discover new antimalarial compounds that act by inhibiting the development of the apicoplast organelle in the malarial parasite Plasmodium falciparum. Some antibiotics, such as azithromycin and tetracycline, are known to interfere with the apicoplast translational machinery, and have a potent antimalarial effect. […] We developed a cell-based quantitative high throughput screen that leverages this "delayed death" phenotype to enrich for compounds that target the apicoplast. To detect small molecules that cause the delayed death phenotype, erythrocytes infected with firefly luciferase-expressing parasites were incubated with compounds for either one or two generations, corresponding to 48 and 96 hours, respectively. Growth inhibition was detected by a decrease in luciferase activity. Compounds that inhibited parasite growth in the second generation at least five-fold more potently than in the first generation were defined as delayed death inducing. These compounds were selected for confirmatory screening using a flow cytometry based assay. This hit validation assay used the Dd2 cell line and measured at 96 hours. NIH Molecular Libraries Probe Production Network [MLPCN] NIH Chemical Genomics Center [NCGC] MLPCN Grant: R21 NS059500 Assay Provider: David Fidock and Eric Ekland, Columbia University
Test compounds were diluted in 20 microliters of complete media (RPMI 1640 with 0.5% w/v Albumax (GIBCO), 24 mM sodium bicarbonate (Sigma) and 10 ug/mL gentamycin (Gibco)) in clear 384-well plates (Greiner). All liquid handling was conducted using a Bio Tek Precision 2000 pipetting system. Twenty microliters of infected erythrocytes, 0.2% parasitemia (for 48 hour time points) or 0.1% parasitemia (for 96 hour time points) were added to the compound dilutions (1% hematocrit, final concentration; 40 microliters, total culture volume). The assay plates were incubated for 48 hours, or 96 hours, at 37 masculine C in a humidified chamber (Billups- Rothenberg, Del Mar, CA, USA), gassed with 5%CO2/5%O2/ 90%N2. After two generations (96 hours), 5 microliters of culture were harvested and transferred to a second 384 well plate for fluorescent staining. Samples were stained with 30 microliters of 2 x SYBR Green I (Invitrogen) and 150nM MitoTracker Deep Red (Invitrogen) diluted in 0.9% NaCl, 0.2% dextrose (Baxter) supplemented with 2.5% Fetal Calf Serum (Gibco) (saline/FCS). Mature erythrocytes lack nuclei and mitochondria, therefore only parasitized erythrocytes retain the SYBR Green I and MitoTracker Deep Red. After 30 minutes at 37 masculine C, the stained cells were diluted in an additional 60 microliters of saline/FCS. The samples were harvested directly from the 384 well plate using a Hypercyt High Capacity Flow Platform (Intellicyt) paired with a C6 Flow Cytometer (Accuri). The flow cytometry files were analyzed using FlowJo software (FlowJo).
Background: Flow cytometry measures light scatter and fluorescence of single cells or particles in a stream.
Take `CCc1nc(SCC(=O)Nc2ccc(N(C)C)cc2)n[nH]1`: the Potency was 15.1 µM (active).

Turning to `Brc1cccc(OCCCCN2CCCCC2)c1`, the Potency is 2.79 µM (active).

As for `c1csc(CNc2ncnc3nc[nH]c23)c1`, the Potency is 31.3 µM (active).

For `COc1ccc(NC(=S)N2CCC(Cc3ccccc3)CC2)cc1OC`, the parasitemia, lower = inhibition is 0.714 (active).

For the compound `COc1cccc(CN2CCN(c3nc4nonc4nc3N3CCCCC3)CC2=O)c1`, the Potency was 5.78 µM (active).

Turning to `CCOc1ccc(C(=O)Nc2ccc(N3CCN(C)CC3)cc2)cc1`, the parasitemia, lower = inhibition was 0.471 (active).

With `Cc1c(F)c(N2CCNC(C)C2)cc2c1c(=O)c(C(=O)O)cn2C1CC1` (configuration not stated), the Potency was 0.479 µM (active).

For the compound `COc1ccc(C(=O)N2CCN(S(=O)(=O)c3ccc(C)cc3C)CC2)cc1OC`, the Potency was 29.7 µM (active).

Consider `COc1ccc2cc3cc(C(=O)Nc4ccc5c(c4)OCO5)oc3nc2c1`, for which the Potency was 24.9 µM (active).

Consider `N#Cc1cccc(NC(=O)Cn2c3[n+](c4ccc(C(F)(F)F)cc42)CCCCC3)c1`, for which the Potency is 0.424 µM (active).

In the case of `CCCCN(CCCNC(=O)c1ccc(CS(=O)(=O)c2ccc(OC)cc2)o1)Cc1ccccc1`, the Potency was 1.66 µM (active).

For the compound `COc1ccc(CNC(=O)C2CCC(CNS(=O)(=O)c3cccc4cccnc34)CC2)cc1` (configuration not stated), the Potency was 38.9 µM (active).

Take `O=C(CNC(=O)C1CCCCC1)OC(C(=O)c1ccccc1)c1ccccc1` (configuration not stated): the parasitemia, lower = inhibition was 0.991 (active).

Turning to `CN(C)c1ccc(CN(C(=O)c2ccccc2Br)C2CCS(=O)(=O)C2)cc1` (configuration not stated), the Potency was 29.1 µM (active).

Take `Cc1ccc(S(=O)(=O)Nc2ccc(C(=O)Nc3ccncc3)cc2)cc1`: the Potency is 14 µM (active).

For `COc1ccc2c(ccc[n+]2CC(=O)c2ccccc2)c1`, the Potency is 5.18 µM (active).

For `COCCNC(=O)c1cccc(OC2CCN(Cc3cccc(SC)c3)CC2)c1`, the “parasitemia, lower = inhibition” value was 1.86 (inactive).

As to `CCCCOc1ccc(N2C(N)=NC(N)=NC23CCCCC3)cc1`, the Potency was 4.34 µM (active).

Turning to `Cc1ccc(CN2CCC(n3nccc3NC(=O)c3ccccc3C)CC2)o1`, the Potency was 12.8 µM (active).

Turning to `CC1=Nc2cc(C(=O)N3CCCC3)ccc2Sc2ccc(C)cc21`, the parasitemia, lower = inhibition was 0.0412 (active).

Consider `O=C(CSc1ccc(-c2cccnc2)nn1)Nc1ccccc1C(F)(F)F`, for which the Potency is 6.51 µM (active).

In the case of `Clc1ccc(-c2c[n+](Cc3ccc(Cl)cc3Cl)c3n2CCCCC3)cc1`, the Potency is 0.244 µM (active).

Turning to `COc1ccc(Nc2nnc(-c3ccc(C)cc3)c3ccccc23)cc1C(=O)N1CCCCC1`, the Potency was 25.7 µM (active).

For `CCCc1c(CC)c(=N)c2ccccc2n1C`, the Potency is 0.113 µM (active).

Regarding `CCOc1ccc(NC(=O)C[n+]2ccc(N(C)C)cc2)cc1`, the Potency was 0.121 µM (active).

In the case of `CCC(=O)OC1C(N(C)C)CC(C)O[C@H]1O[C@H]1[C@H](C)[C@@H](O[C@H]2CC(OC)[C@@H](O)C(C)O2)[C@H](C)C(=O)O[C@@H](CC)[C@](C)(O)[C@@H](O)[C@H](C)C(=O)[C@@H](C)C[C@]1(C)O` (some centres not stated), the Potency is 4.56 µM (active).

With `O=C(c1ccc([N+](=O)[O-])cc1)n1nc(-c2ccccc2)nc1NCc1ccc(F)cc1`, the Potency is 24.6 µM (active).

For `O=C(Nc1ccccc1N1CCOCC1)c1cccc(S(=O)(=O)N2CCOCC2)c1`, the Potency is 10.6 µM (active).

As for `CO[C@@H]1[C@@H](OC2OC(C)C(OC3CC(C)(O)C(OC(=O)CC(C)C)C(C)O3)C(N(C)C)C2O)[C@@H](CC=O)C[C@@H](C)C(=O)/C=C\C2O[C@H]2C[C@@H](C)OC(=O)C[C@H]1OC(C)=O` (some centres not stated), the Potency was 0.0981 µM (active).

On to `Cc1sc2nc[nH]c(=O)c2c1-c1ccc(Cl)cc1`, for which the Potency is 9.78 µM (active).

On to `COc1ccccc1N1CCN(CCC(=O)Nc2ccc(F)cc2)CC1`, for which the Potency was 8.91 µM (active).

Turning to `CC(C)C(=O)NCCSc1c[nH]c2ccccc12`, the Potency is 5.01 µM (active).

On to `CC(=O)NC[C@@H]1CN(c2ccc(N3CCOCC3)c(F)c2)C(=O)O1`, for which the Potency is 18 µM (active).

Take `Cc1ccc(-n2c(-c3ccc(Cl)cc3)c[n+]3c2CCC3)cc1`: the Potency was 0.0825 µM (active).

For the compound `CCCCN(CCCNC(=O)C1CCN(C(=O)c2cc3sccc3n2C)CC1)Cc1ccccc1`, the Potency was 0.389 µM (active).

Turning to `CCOC(=O)c1ccc2c(c1)n(CC)c(/C=C/N(C)c1ccccc1)[n+]2CC`, the Potency was 0.185 µM (active).

Take `CCOc1ccc(S(=O)(=O)Nc2cc(S(=O)(=O)N(CC)CC)ccc2N2CCCC2)cc1`: the Potency was 13.9 µM (active).
